Pf Dd2 inh: qHTS Primary assay for Inhibitors of Plasmodium falciparum Dd2 growth in vitro; hit rate 4.3% among 120,000; P. falciparum Dd2 growth, SYBR Green, 72 h; Potency, µM (series often up to 28.9 µM), for the others: at the top dose activity, negative = inhibition, actives largely listed as inhibitors; active means well fitted inhibition curve with a large enough effect;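 further: plate controls were DMSO vehicle for no effect and reference drug for full effect; nearly all actives have a fitted effect of over 65% in size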
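Readout: SYBR Green fluorescence, 485 nm excitation, 535 nm emission, after ~16 h lysis at 37C. Before that, Dd2-infected red cells (2.5% hematocrit) grew 72 h with compound, 29 uM top final concentration.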
The depositor's hits bear a star; i = inactive; [ ] = dose if it differs, or a comment. Shown is part of a subset that was picked to be rich in hits. Potency means the concentration at half of the fitted maximal effect.

SMILES	Pf Dd2 inh
COc1ccc(-c2cnc3n[nH]c(-c4sccc4C)c3n2)cc1OC	-15%[44.1 µM]
Cc1cnc(CCNC(=O)Nc2ccc3c(c2)OCCO3)n1C1CC1	-16%
Cn1cnc(S(=O)(=O)N2CCC3(CC2)CC(CC(=O)NC2CC2)CCO3)c1 (configuration not stated)	-33%
COCc1nc(CCNC(=O)c2ccc(OC)nc2)no1	5%
CNC(=O)Nc1ccc(C2(C(=O)NC(C)C)CCC2)cc1	10%
CO[C@H]1C(=O)N(C2CCN(S(=O)(=O)c3cccs3)CC2)[C@H]1c1ccncc1	8%
O=C(NCc1nnc2cc(-c3nc(C4CC4)no3)ccn12)c1cccc(Cl)c1	i
COc1ccc(-c2cc3ccc(O)c(CN4CCC(C)CC4)c3oc2=O)cc1	2.2µM*
CCc1noc(C)c1C(=O)N1CCC(CCC(=O)NCc2cccc(C(F)(F)F)c2)CC1	-9%
CN(C)c1ccc(C(CNC(=O)COc2ccccc2)N2CCOCC2)cc1 (configuration not stated)	-16%
CC(C)CCN1CCC(N2CCN(S(=O)(=O)c3ccc(F)cc3)CC2)C1=O (configuration not stated)	-16%
COc1ccc(N2CCN(c3ncnc4c3cnn4-c3ccc(C)c(Cl)c3)CC2)cc1	40%
Cc1ccc(-c2cccc(CN3CCN(c4ccc(Cl)nn4)C(=O)C3)c2)c(C)c1	-21%
CN1C[C@H](O)C[C@H]1c1nc(-c2ccc3c(c2)OCO3)no1	-5%[44.1 µM]
COCCOCC(=O)N1CCC(N2C(=O)C(OCC3CC3)C23CCOCC3)CC1 (configuration not stated)	2%
O=c1c2oc3ccccc3c2n(Cc2cccc(Cl)c2)c(=O)n1Cc1ccc2c(c1)OCO2	10µM*
Cc1ccc(NC2=N[C@H]3[C@@H](O)[C@H](O)C[C@H](C(=O)N(C)Cc4ccccc4)[C@H]3S2)cc1	-5%[44.1 µM]
COc1ccc(-c2nc3c(c(SCc4cc(C)ccc4C)n2)Cc2c(CO)cnc(C)c2O3)cc1	-8%
O=C(c1ccc(C(F)(F)F)cc1)N1CCCC(c2nn(-c3ccccc3)c(=O)[nH]2)C1 (configuration not stated)	-14%
COc1ccc(CN2CCc3oc(C)c(C(=O)N4CCN(C(C)=O)CC4)c3C2)cc1	-13%
O=C(Cc1cccc(C(F)(F)F)c1)N1CCCc2ncc(C(=O)N3CCC[C@@H]3c3ccc(F)cc3)cc21	-4%
COCCCNC(=O)c1cc2c(=O)[nH]c(C)cn2n1	21%
CC(=O)Nc1cccc(C(=O)NCCn2ccn3nc(-c4ccc(F)cc4)cc3c2=O)c1	-1%
CC1CCCN(c2c(S(=O)(=O)c3ccccc3)cnc3ccc(Cl)cc23)C1 (configuration not stated)	-13%
COc1ccc(CC(=O)NCCc2csc(-c3ccc(Cl)cc3)n2)cc1	-13%
SMILES	Pf Dd2 inh
CCN(CC1CCN(C2CCN(C)CC2)CC1)C(=O)c1ccc(-c2ccccc2)cc1	13µM*
O=C(c1ccncc1)N1CCC(N2C(=O)C(OCC3CC3)C23CCOCC3)CC1 (configuration not stated)	20%
CCCC1=Nc2cc(C(=O)N3CCC(C)CC3)ccc2Sc2ccc(C)cc21	-23%
CCCn1cnnc1CNC1CCC2(CCNCC2)CC1	-13%
Cn1nccc1C(=O)NCC(=O)N1CCCCCNC(=O)CC1c1ccccc1 (configuration not stated)	31%
O=C(Nc1cccc(F)c1)N1Cc2[nH]cnc2C[C@H]1c1nc(-c2ccccc2)no1	-24%[44.1 µM]
COc1cccc(F)c1C(=O)N1CC(=O)N(c2ccc(Cl)cc2)CC1C (configuration not stated)	3%
O=C(c1ccc2c(c1)N(Cc1ccc(F)cc1)CCS2)N1CCN(c2ccccc2)CC1	10µM*
COc1ccc2nc(N(Cc3cccnc3)C(=O)CCc3ccccc3)sc2c1	1µM*
COc1cccc(NC(=O)[C@@H]2C[C@H](c3ccc(F)cc3)N(Cc3csc(C)n3)C2)c1	-4%[44.1 µM]
C[S+](=O)([O-])c1ccc(-c2cc(C(=O)N3CCN(c4ncccn4)CC3)nn3cccc23)cc1	-24%
CCn1cc2nc(SCc3cccc(Cl)c3)n(Cc3ccc(C)cc3)c(=O)c2n1	i
COC[C@H]1CCCN1C(=O)CC[C@@H]1CNC(=O)[C@@H]2C[C@H](NC(=O)Nc3ccc(F)cc3F)CN12	-3%
COCCNC(=O)c1cc(C2CC2)nc2c1c(C1CCCNC1)nn2C (configuration not stated)	12%
COc1ccc(CCC(=O)Nc2cccc(-c3nnc4n3CCCC4)c2)cc1	7.9µM*
CCCN(CC1CCOC1)C(=O)Nc1cccc(Cl)c1 (configuration not stated)	i[5.79 µM]
COc1ccc(-c2nn(-c3ccccc3)cc2CN2CCC(F)CC2)c(F)c1	11µM*
COCCN1CCOc2nc(-c3cc(F)cc(OC)c3)ncc2C1=O	-2%[44.1 µM]
CCCNC(=O)CSc1nc(-c2ccc(OC)cc2)cc(C(F)(F)F)n1	i
CCOc1ccc(CN2CCc3nc(N4CCN(c5ncccn5)CC4)ncc3C2)cc1OC	7.9µM*
Cn1nccc1C(=O)NCc1ccc2c(c1)CCN2C(=O)c1ccc(F)cc1	i
CCC1(C(=O)NCc2ccc(F)cc2)CCCCC(=O)N1 (configuration not stated)	21%
Cc1ccc(CNC(=O)c2ccc3c(c2)N(C)C2CCCCCN2C3=O)cc1C (configuration not stated)	i
C=CCn1nc(C(=O)N2CCOCC2)c2c1CCC(NCC1(c3ccccc3)CCOCC1)C2 (configuration not stated)	-12%
COc1cc(NC(=O)CN2C(=O)c3ccccc3Sc3ccc(C(=O)N4CCCC4)cc32)cc(OC)c1	7.9µM*
SMILES	Pf Dd2 inh
CC(C)(C)NC(=O)N1CC[C@H]2C(=O)NCCCCCN(Cc3cccnc3)[C@@H]2C1	-1%
COc1ccc(CN2Cc3cc(NC(=O)c4ccccc4F)ccc3OC(C)C2=O)c(OC)c1 (configuration not stated)	3.2µM*
Cc1nc(C(=O)N2CCC(c3n[nH]c(=O)n3Cc3ccccc3)CC2)c(C)o1	12%
Cn1ccc(NC(=O)C2(C)CN(Cc3ccccc3)Cc3ccc(N4CCOCC4)nc32)n1 (configuration not stated)	i
O=C(NC1CCCCC1)N1CCC(c2noc(-c3cccnc3)n2)C1 (configuration not stated)	-9%[5.79 µM]
CC(C)CCN1CCC2(CC1)C(=NC1CCCCC1)NC(=O)N2c1cccnc1	12%
COc1ccccc1CN1CCC(N2Cc3cnc(C)n3C2=O)CC1	i
CC(C)Oc1ccc2c(NC(=O)c3ncc(F)cc3F)nn(CC(F)(F)F)c2c1	-27%
COc1ccc(N2CC(NC(=O)COc3cccc(C)c3)CC2=O)cc1OC (configuration not stated)	6%
Cc1cnc(CC2CCNC2)n1CC1CC1 (configuration not stated)	-14%
Cc1cccc(NC(=O)N2CCC(CCNC(=O)Cc3ccccc3F)CC2)c1	-14%
COc1ccc(-c2ccc(NS(=O)(=O)c3ccc(F)c(C(F)(F)F)c3)cc2)nn1	0%
COc1ccc(C(=O)Nc2cnc(-c3ccc(Cl)cc3)nc2)cc1	i
NC(=O)[C@@H](Cc1c[nH]c2ccccc12)NC(=O)[C@@H]1[C@@H](NC(=O)NC2CCCCC2)CCN1C(=O)c1cnccn1	2%
COc1ccc(-c2nnc(SCC(=O)NCc3ccccc3)nc2-c2ccc(OC)c(OC)c2)cc1OC	8.9µM*
